Compound activity from PubChem BioAssay.
Sampled rows, rich in hits. Any-hit rate of the full collection: about 0.47%.
AID inh = inhibitors of human activation induced cytidine deaminase; Q9GZX7; AID deamination FRET fluorescence, UDG-coupled, 4 h; Potency, µM (series often up to 115 µM), most hits filed as inhibitors; 91,000 tested, 0.32% active; AID 1347428; further: nearly all actives have a fitted effect of over 25% in size
Target sequence (Q9GZX7 whole entry, looked up): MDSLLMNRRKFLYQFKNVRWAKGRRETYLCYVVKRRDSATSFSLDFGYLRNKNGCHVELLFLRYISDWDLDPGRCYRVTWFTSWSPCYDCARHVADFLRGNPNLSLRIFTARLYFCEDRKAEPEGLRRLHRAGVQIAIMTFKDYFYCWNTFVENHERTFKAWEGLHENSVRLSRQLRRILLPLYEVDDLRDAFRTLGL
UDG counterscr = blocks uracil-DNA glycosylase in AID counter-screen | FRET deamination/UDG coupled assay, UDG read, 4 h | 91,000 tested, 0.14% active | AID 1347430 | Potency, µM (top dose mostly 115 µM), for inactives: at the top dose activity change, negative = inhibition, most hits filed as inhibitors; further: nearly all actives have a fitted effect of over 65% in size
* = called active by the depositor; i = inactive; ? = inconclusive; [ ] = another dose, or the depositor's remark. The call rests on the fitted dose curve; in most records, active means well fitted curve in the direction sought with a large enough effect; inconclusive means small, poorly fitted or top-dose-only effect, or another doubt; inactive means no such curve, though single readings can be large; an effect the other way counts as inactive or inconclusive. On the % scale 0 is the no-effect control and ±100 the full control effect; potency means the concentration at half of the fitted maximal effect.

SMILES	AID inh	UDG counterscr
CNc1oc(/C=C/c2ccc(OC)c(OC)c2)nc1C#N	i	2%
Cc1ccccc1C(=O)/C=C/c1cc2ccccc2nc1N1CCOCC1	?	-5%
Cn1c(SCc2ccc(F)cc2)nc2ccc(C(=O)NCc3ccc(Cl)cc3)cc21	?	-12%
c1ccc(CN2CCC(=NNc3nncc4ccccc34)CC2)cc1	i	5%
COc1cc(C(=O)Nc2cc(Cl)ccc2OCC2CCCO2)cc(OC)c1OC (stereo not given)	i	-23%
Cc1ccc(NC(=O)/C(C#N)=C\c2ccc(Cl)cc2Cl)cc1C	i	-9%
C=Cc1ccc(CSc2nc(-c3ccccc3C)nc3c2Cc2c(CO)cnc(C)c2O3)cc1	45µM*	-8%
CN1C(=S)SC(C)(C)C1/[N+]([O-])=C/c1ccco1 (stereo not given)	i	2%
Cc1ccc2nc(-c3ccc(C)s3)cc(C(=O)NCc3ccco3)c2c1	i	-1%
COc1ccccc1C(=O)Nc1ccc2nc(N3CCC(C)CC3)cc(C)c2c1	?	-18%
O=C(CS(=O)(=O)Cc1ccccc1)Nc1cc(F)cc(F)c1	i	-14%
CCn1c(C(C)(C)Oc2ccc(Cl)c(C)c2)n[nH]c1=S	i	-2%
COc1ccc(Br)cc1CNC(=O)c1cnc2sc(N3CCCCCC3)nn2c1=O	18µM*	-6%
Cc1cc(N)c2ccccc2[n+]1CCCCCCCCCC[n+]1c(C)cc(N)c2ccccc21	50µM*	89µM*
Oc1ccc(NCc2ccccc2OCc2ccccc2Cl)cc1	32µM*	-18%
CCCCc1ccc(NC(=O)CC2CCCCC2)cc1	i	12%
CN(C)c1ccc(C(=O)NCc2ccc3c(c2)CCN3C(=O)c2ccccc2)cc1	i	79µM*
Cc1ccc(C)c(CSc2ccc3nnc(CCNS(=O)(=O)c4ccccc4)n3n2)c1	?	25%
Cc1cc(C)cc(OCC(=O)N(Cc2cccs2)c2ccc(Cl)cc2)c1	22µM*	-5%
CCOC(=O)CSc1nc(-c2ccc(OCC)cc2)cc(C(F)(F)F)c1C#N	i	1%
COc1ccc(S(=O)(=O)N(CC(=O)Nc2cccc(C(F)(F)F)c2)c2ccc(C)cc2)cc1	25µM*	-11%
Cc1cc(C(=O)NC(C)c2cccc(C(F)(F)F)c2)c(C)o1 (stereo not given)	i	-4%
CCN(CC)S(=O)(=O)c1ccc(C)c(NC(=S)N(c2ccccc2)C(C)C)c1	i	9%
O=C(CSc1nnc(-c2ccccc2Cl)o1)N1CCCc2ccccc21	28µM*	-17%
Clc1ccccc1-c1nc(N2CCCCC2)c2ccccc2n1	i	-5%
SMILES	AID inh	UDG counterscr
CC(C)(C)OC(=O)N1CCC(c2c(C(=O)N3CCN(c4ccccc4F)CC3)cnn2-c2ccccc2Cl)CC1	50µM*	?
O=C1CC(c2nc3ccccc3n2CCCCOc2ccccc2)CN1c1ccccc1Cl (stereo not given)	?	89µM*
Cc1cccn2c(=O)c3cc(C(=O)NC(C)c4ccccc4)c(=N)n(CCOCCO)c3nc12 (stereo not given)	i	7%
CCc1ccccc1N1CC(c2nc3ccccc3n2CCC2CCCCC2)CC1=O (stereo not given)	?	79µM*
CCn1cc(S(=O)(=O)c2ccc(C)cc2C)c(=O)c2cc(F)c(N3CCCC3)cc21	22µM*	?
CCOc1ccc(C(=O)Nc2ccc3nc(N(CC)CC)cc(C)c3c2)cc1	i	-7%
CCc1ccc(Nc2nnc(-n3nc(C)cc3C)c3ccccc23)cc1	i	30%
COC(=O)c1sc(=S)n(-c2cc(Cl)ccc2C)c1N	i	10%
COc1cccc(NC(=O)Cn2c(=O)oc3cc(S(=O)(=O)N4CCCCC4)ccc32)c1	i	89µM*
Cc1ccc(-c2cc(=O)c3cc(Br)ccc3o2)cc1	i	2%
O=C(CCS(=O)(=O)c1nc(-c2cccs2)cc(C(F)(F)F)n1)Nc1ccc(OC(F)(F)F)cc1	10µM*	-24%
Cc1ccc(C)c(CNC(=O)C2CCCCN2S(=O)(=O)c2ccc(F)cc2)c1 (stereo not given)	i	?
CCCCSCCCNC(=O)C1CCN(Cc2nc(-c3cccc(Br)c3)oc2C)CC1	i	?
COc1ccc(CNC(=O)c2cnn3c(C)c(Cc4c(F)cccc4Cl)c(C)nc23)cc1	35µM*	-17%
Nc1nccnc1C(=O)NCc1ccncc1	i	1%
CC(C)c1ccc(-c2[nH]c3ccccc3c2C=O)cc1	i	-5%
COc1ccc(-c2nc3ccccc3n2Cc2ccc(Cl)cc2)cc1	45µM*	?
C=CCn1c(SCCCc2ccccc2)nc2c1c(=O)n(C)c(=O)n2C	?	-11%
NNc1ccc(S(=O)(=O)c2ccc(NN)cc2)cc1	i	-17%
CCOc1ccccc1OCc1nn2c(C(C)(C)C)nnc2s1	i	7%
Cc1ccc(Cn2ccnc2SCC(=O)Nc2ccc3c(c2)OCCO3)cc1	i	-13%
CC1=C(C(=O)OC(C)(C)C)C(c2ccc(Cl)cc2Cl)C(C#N)=C(N)O1 (stereo not given)	i	0%
CCc1ccccc1N(C)C(=O)c1nn(C)c2c1CSc1ccccc1-2	?	-4%[57.5 µM]
Cc1ccc(C)c(OCCn2c(C3CC(=O)N(Cc4ccc(F)cc4)C3)nc3ccccc32)c1 (stereo not given)	28µM*	79µM*
O=C(O)c1ccc(CNC2C3CC4CC(C3)CC2C4)cc1 (stereo not given)	i	-3%
SMILES	AID inh	UDG counterscr
Cc1ccc(NC(=O)Nc2nnc(N(C)Cc3ccccc3)s2)c(C)c1	i	-10%
COc1ccc(OCc2nc3ccccc3n2Cc2ccc(C(C)(C)C)cc2)cc1	?	-25%
Cc1ccc2nc(CN3CCN(S(=O)(=O)c4ccccc4)CC3)oc2c1	i	12%
CCc1noc(C)c1C(=O)Nc1ccc(C)c(C)c1	i	-6%
CCCCNC(=O)c1cnn2c(C)c(Cc3c(C)cc(C)cc3C)c(C)nc12	?	-28%
Cc1ccc(C)c(C(=O)CSc2nc(-c3ccccc3)nc3c2CCCC3)c1	i	0%
Nc1nccnc1C(=O)NCc1ccnc(-n2cccn2)c1	i	8%
CCc1ccc(/C=C(/C#N)C(=O)c2c(C)[nH]c3ccccc23)cc1	i	-6%
CCCCC(=O)Nc1oc2c(C)cccc2c(=O)c1-c1cc(OC)c(OC)c(OC)c1	i	-4%
Cc1ccc(CSC2=Nc3ccccc3C3=NC(CC(=O)NC4CCCCC4)C(=O)N23)c(C)c1 (stereo not given)	i	10%
CCN1c2cc(C)ccc2-n2cccc2C12CCN(C(=O)Nc1cc(OC)c(OC)c(OC)c1)CC2	?	89µM*
CCC(Sc1nc2c(sc3ccccc32)c(=O)n1CCc1ccc(OC)c(OC)c1)C(=O)N(CC)CC (stereo not given)	32µM*	-18%
Cc1ccc(-n2c(=O)c3ccccc3n3c(SCC(=O)Nc4ccccc4)nnc23)cc1	i	-11%
CC(C)(Sc1ccc(CCN(CCCCC2CCCCC2)C(=O)NC2CCCCC2)cc1)C(=O)O	89µM*	0%
O=C(O)c1ccc(/C=C/C(=O)c2nc3ccccc3s2)cc1	i	-5%
ClCC(Cl)C[n+]1cccc2ccccc21 (stereo not given)	i	-7%
O=C(CSc1nnc(-c2ccccc2)o1)N1CCCc2ccccc21	?	-6%
